Assay results reported in PubChem BioAssay AID1159580 (chemical genetic matrix, 2015).
Values joined by “and” are separate entries in the source; they are usually repeats but may differ in a detail not shown here. Equal values may be shown once. The campaign covered roughly 5,500 compounds. About 2,000 (36%) were called active. Not shown: some 18% with an inconclusive outcome. Rule as the data show it: active = normalized growth mostly below about 0.91 (no sharp cut-off); inconclusive = no clear call, values can overlap the other calls; inactive = mostly above about 0.92. The list shows a part of the results.

Test: chemical genetic growth profiling, strain panel (AID 1159580);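 also: tested at 20 µM; growth read once vehicle control cultures reached saturation at 30 °C; 1 = growth at the plate median or of vehicle wells; lower values mean less growth of the strain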
Settings: S. cerevisiae deletion strains, growth OD

Measured: normalized growth

CO[C@@H]1[C@@H](OC(N)=O)[C@@H](O)[C@H](Oc2ccc3c(O)c(NC(=O)c4ccc(O)c(CC=C(C)C)c4)c(=O)oc3c2C)OC1(C)C
inactive: locus YAL013W, strain DEP1, hits give low values 1.02 | locus YAL021C, strain ccr4, hits give low values 1.03 | locus YAL026C, strain drs2, hits give low values 1.02 | locus YAL030W, strain snc1, hits give low values 1.03 | locus YBL061C, strain skt5, hits give low values 1.02 | locus YBR009C, strain hhf1, hits give low values 1.02 | locus YBR021W, strain FUR4, hits give low values 1.04 | locus YBR023C, strain chs3, hits give low values 1.04 | locus YBR171W, strain sec66, hits give low values 1.06 | locus YBR229C, strain ROT2, hits give low values 1.01 | locus YBR231C, strain swc5, hits give low values 1.04 | locus YBR279W, strain paf1, hits give low values 1.05 | locus YCL011C, strain gbp2, hits give low values 1.03 | locus YCL016C, strain dcc1, hits give low values 1.04 | locus YCL029C, strain bik1, hits give low values 0.995 | locus YCL061C, strain MRC1, hits give low values 1.03 | locus YCL069W, strain vba3, hits give low values 1.03 | locus YCR088W, strain abp1, hits give low values 1.04 | locus YDL005C, strain med2, hits give low values 1.04 | locus YDL035C, strain GPR1, hits give low values 1.01 | locus YDL040C, strain nat1, hits give low values 1.03 | locus YDL074C, strain BRE1, hits give low values 0.955 | locus YDL101C, strain DUN1, hits give low values 1.02 | locus YDL134C, strain PPH21, hits give low values 1.01 | locus YDL185W, strain tfp1, hits give low values 0.945 | locus YDL192W, strain arf1, hits give low values 0.988 | locus YDR001C, strain nth1, hits give low values 1.03 | locus YDR069C, strain doa4, hits give low values 1.01 | locus YDR101C, strain arx1, hits give low values 1.01 | locus YDR137W, strain rgp1, hits give low values 0.998 | locus YDR150W, strain NUM1, hits give low values 1.02 | locus YDR159W, strain sac3, hits give low values 0.98 | locus YDR162C, strain NBP2, hits give low values 0.968 | locus YDR195W, strain ref2 1.04 | locus YDR297W, strain sur2, hits give low values 1.03 | locus YDR318W, strain mcm21, hits give low values 0.991 | locus YDR334W, strain swr1, hits give low values 1.03 | locus YDR335W, strain msn5, hits give low values 1.06 | locus YDR388W, hits give low values 0.991 | locus YDR392W, strain spt3, hits give low values 0.999 | locus YDR502C, strain sam2, hits give low values 0.999 | locus YEL003W, strain gim4, hits give low values 0.999 | locus YEL037C, strain rad23, hits give low values 1.04 | locus YEL061C, strain CIN8 (second series), hits give low values 1.02 | locus YEL061C, strain CIN8, hits give low values 0.992 | locus YER015W, strain faa2, hits give low values 1.04 | locus YER016W, strain bim1, hits give low values 1.03 | locus YER110C, hits give low values 0.985 | locus YER111C, strain swi4, hits give low values 1.03 | locus YER155C, strain BEM2 (second series), hits give low values 1.06 | locus YER155C, strain BEM2, hits give low values 1.04 | locus YER167W, strain BCK2, hits give low values 1.02 | locus YFR010W, strain ubp6, hits give low values 1.02 | locus YGL078C, strain dbp3, hits give low values 0.954 | locus YGL086W, strain mad1, hits give low values 1.02 | locus YGL167C, strain pmr1, hits give low values 1.02 | locus YGL173C, strain kem1, hits give low values 1.05 | locus YGL227W, strain vid30, hits give low values 1.03 | locus YGL240W, strain doc1, hits give low values 1.01 | locus YGL248W, strain PDE1, hits give low values 1.02 | locus YGL253W, strain hxk2, hits give low values 1 | locus YGR078C, strain PAC10, hits give low values 1.01 | locus YGR135W, strain pre9, hits give low values 0.993 | locus YGR229C, strain SMI1, hits give low values 1.01 | locus YGR252W, strain gcn5, hits give low values 1.16 | locus YHR013C, strain ard1, hits give low values 1.05 | locus YHR027C, strain rpn1, hits give low values 1.04 | locus YHR030C, strain SLT2, hits give low values 1.02 and 0.882 | locus YHR079C, strain IRE1 (second series), hits give low values 0.986 | locus YHR079C, strain IRE1, hits give low values 0.87 | locus YHR094C, strain hxt1, hits give low values 0.995 | locus YHR129C, strain ARP1, hits give low values 1 | locus YHR142W, strain chs7, hits give low values 1.01 | locus YHR200W, strain rpn10, hits give low values 0.989 | locus YIL066C, strain RNR3, hits give low values 1.01 | locus YIL073C, strain SPO22, hits give low values 0.71 | locus YIL125W, strain kgd1, hits give low values 0.964 | locus YIR030C, strain dcg1, hits give low values 0.992 | locus YJL092W, strain hpr5, hits give low values 1.03 | locus YJL095W, strain BCK1 (second series), hits give low values 1.04 | locus YJL095W, strain BCK1, hits give low values 1.04 and 0.919 | locus YJL115W, strain asf1, hits give low values 1.04 | locus YJL129C, strain trk1, hits give low values 0.971 | locus YJL134W, strain LCB3, hits give low values 1.01 | locus YJL154C, strain vps35, hits give low values 1.04 | locus YJL164C, strain tpk1, hits give low values 1.02 | locus YJL166W, strain qcr8, hits give low values 1.04 | locus YJL168C, strain set2, hits give low values 0.988 | locus YJL187C, strain SWE1 (second series), hits give low values 1.01 | locus YJL187C, strain SWE1, hits give low values 1.03
